{"source": "PubChem BioAssay (NCATS)", "note": "Values joined by “and” are separate entries in the source; they are usually repeats but may differ in a detail not shown here. Identical values can stand only once. Inconclusive results are not listed. Active and inactive are the calls of the source. Calls follow the shape of the dose curve; as a rule, active = well fitted curve in the direction sought with a large enough effect; inconclusive = small, poorly fitted or top-dose-only effect, or another doubt; inactive = no such curve, though single readings can be large; an effect the other way counts as inactive or inconclusive."}
{"tested_on": "Zika virus NS2B-NS3 protease", "experiment": "Primary screen GU AMC qHTS for Zika virus inhibitors (AID 1347154); also: nearly all actives have a fitted effect of over 70% in size; also: potency is read from the fitted curve at half-maximal effect;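 as to activity change, negative = inhibition: 0% = no-inhibitor control and -100% = no-enzyme control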", "settings": "Zika NS2B-NS3 unlinked protease, AMC fluorogenic substrate; series mostly up to 54.1 µM; activity change, negative = inhibition: at the top concentration", "in_short": "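Unlinked Zika NS2B hydrophilic domain/NS3 protease domain noncovalent complex (25 nM final) in 10 mM Tris-HCl pH 8.0, 0.01% Tween 20, with AMC peptide substrate. Fluorescence (ex 340, em 450 nm) change over 15 min, room temperature; percent inhibition fitted to 4-parameter Hill equation.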"}
{"smiles": "N#Cc1cc2nc(O)c(O)nc2cc1[N+](=O)[O-]", "activity change, negative = inhibition": "16.3% (inactive)"}
{"smiles": "CCN(CC)CCCCCCCCOC(=O)c1cc(OC)c(OC)c(OC)c1", "Potency": "inactive"}
{"smiles": "NC/C=C\\C(=O)O", "Potency": "inactive"}
{"smiles": "O=C(O)C1=CCCN(CCON=C(c2ccccc2)c2ccccc2)C1", "Potency": "inactive"}
{"smiles": "OC1(c2ccc(Cl)cc2)CCN(Cc2c[nH]c3ccccc23)CC1", "Potency": "inactive"}
{"smiles": "Nc1nc2ccc(Cl)cc2c2nc(-c3ccco3)nn12", "Potency": "inactive"}
{"smiles": "Cn1c(=O)[nH]c2ncn(C)c2c1=O", "activity change, negative = inhibition": "5.9% (inactive)"}
{"smiles": "c1ccc(C(NCc2cccnc2)(c2ccccc2)c2ccccc2)cc1", "activity change, negative = inhibition": "-0.908% (inactive)"}
{"smiles": "COc1ccc(CCN(C)CCc2ccc(OC)c(OC)c2)cc1OC", "Potency": "inactive"}
{"smiles": "NC(N)=NC(N)=Nc1ccccc1", "Potency": "inactive"}
{"smiles": "NCCCCN=C(N)N", "Potency": "inactive"}
{"smiles": "CNC(=O)c1cc2c(cn1)[nH]c1ccccc12", "Potency": "21.2 µM (active) and 18.9 µM (active)"}
{"smiles": "O=[N+]([O-])c1cccc2cn[nH]c12", "activity change, negative = inhibition": "-9.24% (inactive)"}
{"smiles": "Nc1ncnc2c1ncn2C1CCCO1", "note": "(configuration not stated)", "Potency": "inactive"}
{"smiles": "O=C1Cc2c([nH]c3ccc(Br)cc23)-c2ccccc2N1", "activity change, negative = inhibition": "-6.93% (inactive)"}
{"smiles": "CCCCCC[C@@H]([C@@H](C)O)n1cnc2c(N)ncnc21", "Potency": "inactive"}
{"smiles": "C=C1C(=O)O[C@@H]2[C@H]3O[C@]3(C)CCC=C(C)CC[C@@H]12", "activity change, negative = inhibition": "-1.15% (inactive)"}
{"smiles": "CCCCOc1cc(CC2CNC(=O)N2)ccc1OC", "note": "(configuration not stated)", "activity change, negative = inhibition": "14.5% [at 104 µM] (inactive)"}
{"smiles": "Cn1c(=O)c2[nH]c(-c3ccc(S(=O)(=O)O)cc3)nc2n(C)c1=O", "Potency": "5.32 µM (active)"}
{"smiles": "CC(N)(C(=O)O)c1ccc(C(=O)O)cc1", "note": "(configuration not stated)", "activity change, negative = inhibition": "10.4% (inactive)"}
{"smiles": "COC(=O)C1=C(C)NC(C)=C([N+](=O)[O-])C1c1ccccc1C(F)(F)F", "note": "(configuration not stated)", "Potency": "inactive"}
{"smiles": "CN[C@H](CC(=O)O)C(=O)O", "Potency": "inactive"}
{"smiles": "CCc1ccc2c(-c3cccc(Cl)c3)nc(=O)n(CC)c2n1", "activity change, negative = inhibition": "12.4% (inactive)"}
{"smiles": "O=C(OCCN1CCOCC1)C1(c2ccccc2)CCCCC1", "Potency": "inactive"}
{"smiles": "Cc1cccc(C(=O)NCN2CCN(c3ccccc3C#N)CC2)c1", "activity change, negative = inhibition": "-1.83% (inactive)"}
{"smiles": "CC(C)(CO)Cc1cc(C(C)(C)C)c(O)c(C(C)(C)C)c1", "activity change, negative = inhibition": "-20.4% (inactive)"}
{"smiles": "CC(C)Cn1c(=O)n(C)c(=O)c2[nH]cnc21", "activity change, negative = inhibition": "0.338% (inactive)"}
{"tested_on": "not listed separately", "experiment": "ZIKV-mCherry secondary qHTS for Zika virus inhibitors (AID 1347158); also: top concentration of the series differs between compounds", "settings": "Vero cells, ZIKV-mCherry infection imaging, 48-72 h; series mostly up to 49.2 µM; activity change, negative = inhibition: at the top concentration", "in_short": "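Vero cells, 5,000/well, plated overnight at 37 °C, then compound added and infected with recombinant ZIKV-mCherry at MOI 1 for 48-72 h. PFA-fixed, Hoechst nuclear stain, high-content imaging; cells with mCherry intensity above 450 RFU scored infected, reported as percent infection.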"}
{"smiles": "Cc1nc(N=Nc2cc(S(=O)(=O)O)c3cc([N+](=O)[O-])cc(S(=O)(=O)O)c3c2)c(COP(=O)(O)O)c(C=O)c1O", "activity change, negative = inhibition": "-17.9% (inactive)"}
{"smiles": "O=C1NC(=O)c2cc(Nc3ccccc3)c(Nc3ccccc3)cc21", "activity change, negative = inhibition": "1120% (inactive)"}
{"smiles": "O=c1[nH]c(=S)[nH]c(-c2ccccc2)c1Cc1c(O)ccc2ccccc12", "activity change, negative = inhibition": "-8.33% [at 32.6 µM] (inactive)"}
{"smiles": "CCCc1c(OCCCOc2ccc(OCC(=O)O)cc2)ccc(C(C)=O)c1O", "activity change, negative = inhibition": "71.1% [at 32.6 µM] (inactive)"}
{"tested_on": "not listed separately", "experiment": "Confirmatory screen NINDS Rhodamine qHTS for Zika virus inhibitors (AID 1347161); also: nearly all actives have a fitted effect of over 60% in size; also: potency is read from the fitted curve at half-maximal effect;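 as to activity change, negative = inhibition: purified Zika NS2B-NS3 protease with linked NS2B cofactor domain and Rhodamine110 peptide substrate; plate controls were no-inhibitor control for no effect and no-enzyme control for full effect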", "settings": "purified enzyme assay, Rhodamine110 substrate fluorescence, 15 min; series mostly up to 114 µM; activity change, negative = inhibition: at the top concentration", "in_short": "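Kinetic fluorescence (Ex 480 nm, Em 540 nm) over 15 min with 1.5 microM Rhodamine110 peptide and 25 nM linked protease.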"}
{"smiles": "Nc1ccc(-c2ccc3ccccc3n2)cc1", "activity change, negative = inhibition": "-23.4% (inactive)"}
{"smiles": "Cn1cc(C(F)(F)F)nc1-c1ccc(OCC(O)CNCCOc2ccc(O)c(C(N)=O)c2)cc1", "note": "(configuration not stated)", "activity change, negative = inhibition": "20.8% (inactive)"}
{"smiles": "CCCC[C@@]1(C2CCCC2)Cc2cc(OCC(=O)O)c(Cl)c(Cl)c2C1=O", "Potency": "7.82 µM (active)"}
{"smiles": "COc1cc(/C=C(\\C#N)C(=O)Nc2nnc(C(F)(F)F)s2)ccc1OCc1ccc(C(F)(F)F)cc1C(F)(F)F", "Potency": "1.75 µM (active)"}
{"smiles": "O=c1[nH]c(=S)[nH]c(-c2ccccc2)c1Cc1c(O)ccc2ccccc12", "Potency": "3.49 µM (active)"}
{"smiles": "COc1cc2c(CCNC(C)=O)c[nH]c2cc1O", "activity change, negative = inhibition": "-13.7% (inactive)"}
{"smiles": "CCCc1c(OCCCOc2ccc(OCC(=O)O)cc2)ccc(C(C)=O)c1O", "Potency": "3.5 µM (active)"}
{"tested_on": "Zika virus NS2B-NS3 protease (linked construct)", "experiment": "384 well plate NINDS Rhodamine confirmatory qHTS for Zika virus inhibitors (AID 1347164); also: nearly all actives have a fitted effect of over 65% in size; also: potency is read from the fitted curve at half-maximal effect;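 as to activity change, negative = inhibition: top concentration of the series differs between compounds; plate controls were no-inhibitor control for no effect and no-enzyme control for full effect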", "settings": "rhodamine-110 peptide substrate fluorescence; series mostly up to 100 µM; activity change, negative = inhibition: at the top concentration", "in_short": "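Fluorescence read at ex 485 nm/em 538 nm, 25 min after adding 10 microM Ac-LKRR-Rd substrate at room temperature in the dark; signal normalized to no-enzyme and no-inhibitor controls. Enzyme final 5, 30 or 60 nM; compounds, ~15 min preincubation.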"}
{"smiles": "O=C1NC(=O)c2cc(Nc3ccccc3)c(Nc3ccccc3)cc21", "activity change, negative = inhibition": "-68.3% (inactive)"}
{"smiles": "COc1cc(/C=C(\\C#N)C(=O)Nc2nnc(C(F)(F)F)s2)ccc1OCc1ccc(C(F)(F)F)cc1C(F)(F)F", "Potency": "14.1 µM (active)"}
{"smiles": "O=c1[nH]c(=S)[nH]c(-c2ccccc2)c1Cc1c(O)ccc2ccccc12", "Potency": "70.8 µM (active)"}
{"smiles": "C=CCN1CCc2c(cc(O)c(O)c2Br)[C@@H](c2ccccc2)C1", "Potency": "8.91 µM (active)"}
{"smiles": "CCCc1c(OCCCOc2ccc(OCC(=O)O)cc2)ccc(C(C)=O)c1O", "Potency": "50.1 µM (active)"}
{"target": "Lysine-specific demethylase 5B (Homo sapiens) (UniProt Q9UGL1)", "sequence (Q9UGL1 whole entry, looked up)": "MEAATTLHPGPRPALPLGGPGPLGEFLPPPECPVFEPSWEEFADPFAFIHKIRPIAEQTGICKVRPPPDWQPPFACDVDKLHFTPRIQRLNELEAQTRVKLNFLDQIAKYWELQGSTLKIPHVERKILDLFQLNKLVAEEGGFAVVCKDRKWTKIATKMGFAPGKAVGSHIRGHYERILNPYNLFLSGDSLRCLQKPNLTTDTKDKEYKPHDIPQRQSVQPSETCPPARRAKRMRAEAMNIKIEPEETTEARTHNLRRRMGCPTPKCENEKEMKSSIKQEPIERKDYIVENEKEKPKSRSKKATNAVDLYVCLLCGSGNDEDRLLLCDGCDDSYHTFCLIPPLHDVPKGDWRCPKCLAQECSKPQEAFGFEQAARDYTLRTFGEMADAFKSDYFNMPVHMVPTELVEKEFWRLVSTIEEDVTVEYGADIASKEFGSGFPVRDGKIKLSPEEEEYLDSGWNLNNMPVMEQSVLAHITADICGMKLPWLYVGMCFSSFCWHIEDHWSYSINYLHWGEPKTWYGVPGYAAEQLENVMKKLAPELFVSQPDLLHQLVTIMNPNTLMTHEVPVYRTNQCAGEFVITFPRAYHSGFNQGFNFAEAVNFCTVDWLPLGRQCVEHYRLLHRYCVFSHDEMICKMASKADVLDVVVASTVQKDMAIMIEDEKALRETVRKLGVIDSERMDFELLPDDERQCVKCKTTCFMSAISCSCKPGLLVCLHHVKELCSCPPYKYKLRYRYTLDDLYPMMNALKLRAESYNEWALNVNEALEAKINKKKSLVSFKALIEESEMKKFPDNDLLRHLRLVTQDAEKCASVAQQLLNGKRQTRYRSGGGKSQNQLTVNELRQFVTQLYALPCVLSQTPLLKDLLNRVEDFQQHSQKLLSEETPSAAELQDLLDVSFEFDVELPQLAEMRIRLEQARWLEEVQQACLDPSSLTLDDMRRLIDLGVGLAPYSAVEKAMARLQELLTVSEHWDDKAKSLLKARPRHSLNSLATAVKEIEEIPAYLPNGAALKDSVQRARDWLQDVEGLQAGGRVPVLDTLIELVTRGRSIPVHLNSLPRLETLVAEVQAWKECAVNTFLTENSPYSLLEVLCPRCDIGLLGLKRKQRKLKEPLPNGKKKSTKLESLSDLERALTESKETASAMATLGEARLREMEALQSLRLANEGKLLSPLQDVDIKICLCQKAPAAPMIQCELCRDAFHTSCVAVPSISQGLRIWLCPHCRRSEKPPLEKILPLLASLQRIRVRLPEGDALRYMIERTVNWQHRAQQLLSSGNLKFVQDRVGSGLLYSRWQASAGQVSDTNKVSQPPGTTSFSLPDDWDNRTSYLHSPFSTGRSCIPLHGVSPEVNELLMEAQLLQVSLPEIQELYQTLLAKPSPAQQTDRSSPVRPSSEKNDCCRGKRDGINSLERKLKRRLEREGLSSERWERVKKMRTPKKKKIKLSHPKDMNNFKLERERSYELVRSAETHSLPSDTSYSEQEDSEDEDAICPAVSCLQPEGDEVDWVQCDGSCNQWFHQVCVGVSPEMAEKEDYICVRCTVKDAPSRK", "experiment": "Optimization screen for KDM5B Histone Demethylases FDH coupled qHTS against the LOPAC library (AID 1347166); also: 0% is about no effect", "settings": "KDM5B demethylation, FDH-coupled NADH fluorescence (FDH is formaldehyde dehydrogenase); at 57.5 µM (top of the series)", "in_short": "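KDM5BDeltaAP (200nM final) preincubated 10 min with compound, then 12.5uM H3K4Me3, 25uM a-ketoglutarate, ascorbate, Fe(II), NAD+ and FDH added; 50mM HEPES pH 7.5, 0.01% Tween-20. NADH fluorescence (340/450 nm) change over 30 min, room temperature.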"}
{"smiles": "N#Cc1cc2nc(O)c(O)nc2cc1[N+](=O)[O-]", "activity, negative = inhibition": "-14.6% (inactive)"}
{"smiles": "CCN(CC)CCCCCCCCOC(=O)c1cc(OC)c(OC)c(OC)c1", "activity, negative = inhibition": "-10.5% (inactive)"}
{"smiles": "CNCCc1cnc(CCC(c2ccccc2)c2ccccc2)[nH]1", "activity, negative = inhibition": "-15.1% (inactive)"}
{"smiles": "NC/C=C\\C(=O)O", "activity, negative = inhibition": "3.97% (inactive)"}
{"smiles": "Cc1nc(N=Nc2cc(S(=O)(=O)O)c3cc([N+](=O)[O-])cc(S(=O)(=O)O)c3c2)c(COP(=O)(O)O)c(C=O)c1O", "activity, negative = inhibition": "-12.7% (inactive)"}
{"smiles": "O=C(O)C1=CCCN(CCON=C(c2ccccc2)c2ccccc2)C1", "activity, negative = inhibition": "1.04% (inactive)"}
{"smiles": "OC1(c2ccc(Cl)cc2)CCN(Cc2c[nH]c3ccccc23)CC1", "activity, negative = inhibition": "-0.728% (inactive)"}
{"smiles": "Cn1c(=O)[nH]c2ncn(C)c2c1=O", "activity, negative = inhibition": "-3.98% (inactive)"}
{"smiles": "c1ccc(C(NCc2cccnc2)(c2ccccc2)c2ccccc2)cc1", "activity, negative = inhibition": "-13.8% (inactive)"}
{"smiles": "COc1ccc(CCN(C)CCc2ccc(OC)c(OC)c2)cc1OC", "activity, negative = inhibition": "3.09% (inactive)"}
{"smiles": "NC(N)=NC(N)=Nc1ccccc1", "activity, negative = inhibition": "-3.27% (inactive)"}
{"smiles": "O=C1NC(=O)c2cc(Nc3ccccc3)c(Nc3ccccc3)cc21", "activity, negative = inhibition": "-17.6% (inactive)"}
{"smiles": "NCCCCN=C(N)N", "activity, negative = inhibition": "-1.42% (inactive)"}
{"smiles": "O=[N+]([O-])c1cccc2cn[nH]c12", "activity, negative = inhibition": "-3.93% (inactive)"}
{"smiles": "Nc1ncnc2c1ncn2C1CCCO1", "note": "(configuration not stated)", "activity, negative = inhibition": "-7.06% (inactive)"}
{"smiles": "CCCC[C@@]1(C2CCCC2)Cc2cc(OCC(=O)O)c(Cl)c(Cl)c2C1=O", "activity, negative = inhibition": "-4.31% (inactive)"}
{"smiles": "O=C1Cc2c([nH]c3ccc(Br)cc23)-c2ccccc2N1", "activity, negative = inhibition": "-26.8% (inactive)"}
{"smiles": "CCCCCC[C@@H]([C@@H](C)O)n1cnc2c(N)ncnc21", "activity, negative = inhibition": "-6.57% (inactive)"}
{"smiles": "C=C1C(=O)O[C@@H]2[C@H]3O[C@]3(C)CCC=C(C)CC[C@@H]12", "activity, negative = inhibition": "-8.83% (inactive)"}
{"smiles": "CCCCOc1cc(CC2CNC(=O)N2)ccc1OC", "note": "(configuration not stated)", "activity, negative = inhibition": "-3.5% (inactive)"}
{"smiles": "O=c1[nH]c(=S)[nH]c(-c2ccccc2)c1Cc1c(O)ccc2ccccc12", "activity, negative = inhibition": "-27.4% (inactive)"}
{"smiles": "CC#CCOC(=O)c1c(C)nc2sc3c(c2c1N)CCC(O)C3", "note": "(configuration not stated)", "activity, negative = inhibition": "-10.9% (inactive)"}
{"smiles": "CCCc1c(OCCCOc2ccc(OCC(=O)O)cc2)ccc(C(C)=O)c1O", "activity, negative = inhibition": "-6.32% (inactive)"}
{"smiles": "CC(N)(C(=O)O)c1ccc(C(=O)O)cc1", "note": "(configuration not stated)", "activity, negative = inhibition": "-6.58% (inactive)"}
{"smiles": "COC(=O)C1=C(C)NC(C)=C([N+](=O)[O-])C1c1ccccc1C(F)(F)F", "note": "(configuration not stated)", "activity, negative = inhibition": "-5.36% (inactive)"}
{"smiles": "CN[C@H](CC(=O)O)C(=O)O", "activity, negative = inhibition": "-14.8% (inactive)"}
{"smiles": "O=C(OCCN1CCOCC1)C1(c2ccccc2)CCCCC1", "activity, negative = inhibition": "-17.1% (inactive)"}
{"smiles": "CC(C)(CO)Cc1cc(C(C)(C)C)c(O)c(C(C)(C)C)c1", "activity, negative = inhibition": "-8.2% (inactive)"}
{"smiles": "CC(C)Cn1c(=O)n(C)c(=O)c2[nH]cnc21", "activity, negative = inhibition": "-4.21% (inactive)"}
